Assay [1] has as its target human Opioid Receptor Delta 1 (Opiate D1), OPRD1 (gene 4985) (UniProt P41143). The assay can be described thus: NVS_GPCR_hOpiate_D1: NovaScreen (NVS) G Protein-Coupled Receptor Assay for human Opioid Receptor Delta 1 (Opiate D1) (AID 2283280). The procedure, abridged: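 Membrane preparations from CHO cells bearing the human receptor were incubated 1 h with test chemical, and bound radioligand was counted after filtration. Actives from 25 uM duplicate screening were retested in concentration-response.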

Assay [2] concerns the target human Thromboxane A2 Receptor (TXA2), TBXA2R (gene 6915) (UniProt P21731). The assay can be described thus: NVS_GPCR_hTXA2: NovaScreen (NVS) G Protein-Coupled Receptor Assay for human Thromboxane A2 Receptor (TXA2) (AID 2283282).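 Note: actives reduce bound radioligand signal relative to DMSO baseline.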 The procedure, abridged:
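Human platelet membranes tested for radioligand displacement by filtration and scintillation counting 1 h post-dose. Screened in duplicate at 25 uM; activity fitted as signal loss relative to DMSO.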

Assay [3] addresses human Orphanin, Opioid Related Nociceptin Receptor 1 (ORL1), OPRL1 (gene 4987) (UniProt P41146). In words: NVS_GPCR_hORL1: NovaScreen (NVS) G Protein-Coupled Receptor Assay for human Orphanin, Opioid Related Nociceptin Receptor 1 (ORL1) (AID 2283283). The method, boiled down: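 Cell-free binding using HEK293-derived receptor protein: radioligand displacement measured by filter scintillation 1 hour after dosing. Primary testing at 25 uM in duplicate, followed by singleton concentration series up to 50 uM; DMSO served as negative control.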

Assay [4] concerns the target mouse Cholecystokinin, CCK1 Receptor (CCKA), Cckar (gene 12425) (UniProt O08786). In words: NVS_GPCR_mCCKAPeripheral: NovaScreen (NVS) G Protein-Coupled Receptor Assay for mouse Cholecystokinin, CCK1 Receptor (CCKA) (AID 2283285). The procedure, abridged:
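Chemicals were first screened in duplicate at 25 uM, with those meeting threshold (e.g., 30% inhibition) retested in singleton concentration series to 50 uM maximum. Binding of radioligand to mouse pancreatic membranes was read after 2 h by filtration and scintillation counting.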

Assay [5] has as its system 5-hydroxytryptamine receptor 2C (pig). The assay can be described thus: NVS_GPCR_p5HT2C: NovaScreen (NVS) G Protein-Coupled Receptor Assay for pig Serotonin, 5-Hydroxytryptamine Receptor 2C (5HT2C) (AID 2283288). The procedure, abridged:
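Radioligand displacement on membranes from pig choroid plexus, detected by filter scintillation counting after 1 h. Tested first at a single 25 uM in duplicate, then in concentration-response for actives; DMSO served as baseline.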

Assay [6] has as its target human Opioid Receptor Mu (Opiate Mu), OPRM1 (gene 4988) (UniProt P35372). In words: NVS_GPCR_hOpiate_mu: NovaScreen (NVS) G Protein-Coupled Receptor Assay for human Opioid Receptor Mu (Opiate Mu) (AID 2283290).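 Note: hits lower bound tracer signal versus DMSO meaning displacement of the ligand.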 The procedure, abridged: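 Here, radioligand binding to CHO-extracted receptor was measured after 2.5 h using filter-based scintillation detection. Initial single-concentration screening used 25 uM in duplicate with plate controls; confirmed actives went to concentration-response testing.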

Assay [7] has as its target mouse Cholecystokinin, CCK2 Receptor (CCKB), Cckbr (gene 12426) (UniProt P56481). In words: NVS_GPCR_mCKKBCentral: NovaScreen (NVS) G Protein-Coupled Receptor Assay for mouse Cholecystokinin, CCK2 Receptor (CCKB) (AID 2283293). The method, boiled down: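 Mouse forebrain membrane preparation incubated 2 h with chemical and radioligand; bound radioactivity counted after filtration. Single-concentration duplicate screen at 25 uM, then concentration series to 50 uM max for hits, DMSO as baseline.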

Assay [8] relates to rabbit Platelet Activating Factor Receptor (PAF), gene 100354046. In words: NVS_GPCR_rabPAF: NovaScreen (NVS) G Protein-Coupled Receptor Assay for rabbit Platelet Activating Factor Receptor (PAF) (AID 2283287). The method, boiled down:
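Rabbit platelet membrane preparation; radioligand displacement read by filter-based scintillation counting 1 h after dosing, loss of signal versus DMSO. Primary screen in duplicate at 25 uM, actives followed up in concentration series.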

Assay [9] has as its target human Neurotensin Receptor (NTS), NTSR1 (gene 4923) (UniProt P30989). The assay can be described thus: NVS_GPCR_hNTS: NovaScreen (NVS) G Protein-Coupled Receptor Assay for human Neurotensin Receptor (NTS) (AID 2283279). The procedure, abridged:
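Compounds competed with a radiolabelled ligand for binding to CHO-derived human neurotensin receptor; bound signal counted after filtration, 1 h. Screened first at a single concentration of 25 uM in duplicate, then concentration series to 50 uM maximum for actives.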

For assay [10], the target named is Neuropeptide Y receptor type 2 (Homo sapiens) (UniProt P49146). The assay can be described thus: NVS_GPCR_hNPY2: NovaScreen (NVS) G Protein-Coupled Receptor Assay for human Neuropeptide Receptor Y2 (NPY2) (AID 2283277). The method, boiled down: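 Chemicals were first tested in duplicate at 25 uM, then actives in singleton concentration series to 50 uM. Tracer binding to SK-N-MC-derived protein measured cell-free after 1 h via filter scintillation; signal loss relative to DMSO.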
Sequence of Neuropeptide Y receptor type 2 (Homo sapiens) (P49146 whole entry, looked up): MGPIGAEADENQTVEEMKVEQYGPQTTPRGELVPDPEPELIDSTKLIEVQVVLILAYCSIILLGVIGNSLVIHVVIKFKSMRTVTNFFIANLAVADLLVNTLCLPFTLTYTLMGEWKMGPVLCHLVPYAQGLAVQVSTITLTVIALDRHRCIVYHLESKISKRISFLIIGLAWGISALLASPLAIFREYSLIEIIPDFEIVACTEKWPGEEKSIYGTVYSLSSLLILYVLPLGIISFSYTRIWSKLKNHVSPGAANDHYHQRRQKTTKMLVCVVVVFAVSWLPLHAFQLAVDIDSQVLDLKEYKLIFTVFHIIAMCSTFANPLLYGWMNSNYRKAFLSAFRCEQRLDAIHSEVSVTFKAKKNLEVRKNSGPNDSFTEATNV

Results on 17 compounds are retold here after PubChem BioAssay (EPA / NIEHS).

Values joined by “and” are separate entries in the source; they are usually repeats but may differ in a detail not shown here. Equal values may be shown once. Results filed as inconclusive are left out. Active and inactive are the calls of the source. Rule for the calls: active = hit-call score of the fitted dose curve at least 0.9, where 1 is the maximum; inconclusive = response in the unintended direction; inactive = score below 0.9.

Sequence of human Opioid Receptor Mu (Opiate Mu), OPRM1 (gene 4988) (P35372 whole entry, looked up): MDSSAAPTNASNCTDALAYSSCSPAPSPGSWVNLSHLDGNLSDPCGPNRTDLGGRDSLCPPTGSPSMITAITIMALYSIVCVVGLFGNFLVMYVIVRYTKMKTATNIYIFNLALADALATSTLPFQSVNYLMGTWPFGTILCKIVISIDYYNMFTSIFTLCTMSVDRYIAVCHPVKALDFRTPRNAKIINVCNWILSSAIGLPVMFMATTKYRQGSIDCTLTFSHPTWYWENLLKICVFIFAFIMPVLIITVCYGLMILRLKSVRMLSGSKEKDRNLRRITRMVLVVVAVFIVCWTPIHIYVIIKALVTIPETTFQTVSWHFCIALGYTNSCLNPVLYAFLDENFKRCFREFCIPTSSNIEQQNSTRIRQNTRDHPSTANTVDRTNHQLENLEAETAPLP
Sequence of human Thromboxane A2 Receptor (TXA2), TBXA2R (gene 6915) (P21731 whole entry, looked up): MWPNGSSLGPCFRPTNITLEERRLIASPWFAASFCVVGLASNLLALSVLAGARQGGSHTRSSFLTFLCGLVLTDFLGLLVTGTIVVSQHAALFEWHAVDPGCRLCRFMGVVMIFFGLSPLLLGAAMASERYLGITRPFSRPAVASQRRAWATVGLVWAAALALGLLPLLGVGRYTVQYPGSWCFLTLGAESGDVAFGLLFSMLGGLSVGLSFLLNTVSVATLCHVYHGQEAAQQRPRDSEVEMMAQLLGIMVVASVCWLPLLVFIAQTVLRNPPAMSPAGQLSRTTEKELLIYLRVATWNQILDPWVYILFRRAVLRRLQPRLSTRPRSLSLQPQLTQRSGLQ
Sequence of mouse Cholecystokinin, CCK2 Receptor (CCKB), Cckbr (gene 12426) (P56481 whole entry, looked up): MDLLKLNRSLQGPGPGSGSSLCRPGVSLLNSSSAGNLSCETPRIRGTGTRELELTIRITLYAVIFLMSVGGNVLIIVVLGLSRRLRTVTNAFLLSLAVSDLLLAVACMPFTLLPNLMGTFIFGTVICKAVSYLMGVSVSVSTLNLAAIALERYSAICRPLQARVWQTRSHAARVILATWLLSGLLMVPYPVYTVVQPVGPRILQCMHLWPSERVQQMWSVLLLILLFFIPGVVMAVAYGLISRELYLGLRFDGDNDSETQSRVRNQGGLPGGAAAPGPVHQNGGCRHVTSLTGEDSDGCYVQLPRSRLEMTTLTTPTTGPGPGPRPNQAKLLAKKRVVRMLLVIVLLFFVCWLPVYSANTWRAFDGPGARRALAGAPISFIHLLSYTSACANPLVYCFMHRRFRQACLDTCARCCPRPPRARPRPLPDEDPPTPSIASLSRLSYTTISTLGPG
Sequence of human Opioid Receptor Delta 1 (Opiate D1), OPRD1 (gene 4985) (P41143 whole entry, looked up): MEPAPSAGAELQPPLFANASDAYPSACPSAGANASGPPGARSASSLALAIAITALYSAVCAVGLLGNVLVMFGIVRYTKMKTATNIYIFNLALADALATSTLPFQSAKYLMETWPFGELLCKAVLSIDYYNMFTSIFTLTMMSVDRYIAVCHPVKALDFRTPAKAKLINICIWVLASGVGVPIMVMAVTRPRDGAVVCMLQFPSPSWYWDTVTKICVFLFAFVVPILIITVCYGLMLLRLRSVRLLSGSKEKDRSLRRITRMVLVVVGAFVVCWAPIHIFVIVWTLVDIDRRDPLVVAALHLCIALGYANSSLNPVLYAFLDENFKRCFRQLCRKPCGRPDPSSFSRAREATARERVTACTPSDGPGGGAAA
Sequence of mouse Cholecystokinin, CCK1 Receptor (CCKA), Cckar (gene 12425) (O08786 whole entry, looked up): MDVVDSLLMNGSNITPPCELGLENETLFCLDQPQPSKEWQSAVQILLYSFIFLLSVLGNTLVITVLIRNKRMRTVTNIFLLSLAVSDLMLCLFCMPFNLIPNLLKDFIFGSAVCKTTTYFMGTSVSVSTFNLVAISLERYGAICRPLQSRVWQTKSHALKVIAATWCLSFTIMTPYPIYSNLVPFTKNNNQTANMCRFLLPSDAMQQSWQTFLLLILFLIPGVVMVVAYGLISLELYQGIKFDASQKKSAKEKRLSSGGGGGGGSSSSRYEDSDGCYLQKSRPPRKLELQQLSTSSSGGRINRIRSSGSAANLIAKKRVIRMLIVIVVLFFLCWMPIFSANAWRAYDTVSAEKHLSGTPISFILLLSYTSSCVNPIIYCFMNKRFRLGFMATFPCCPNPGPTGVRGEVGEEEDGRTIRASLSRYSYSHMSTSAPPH
Sequence of human Orphanin, Opioid Related Nociceptin Receptor 1 (ORL1), OPRL1 (gene 4987) (P41146 whole entry, looked up): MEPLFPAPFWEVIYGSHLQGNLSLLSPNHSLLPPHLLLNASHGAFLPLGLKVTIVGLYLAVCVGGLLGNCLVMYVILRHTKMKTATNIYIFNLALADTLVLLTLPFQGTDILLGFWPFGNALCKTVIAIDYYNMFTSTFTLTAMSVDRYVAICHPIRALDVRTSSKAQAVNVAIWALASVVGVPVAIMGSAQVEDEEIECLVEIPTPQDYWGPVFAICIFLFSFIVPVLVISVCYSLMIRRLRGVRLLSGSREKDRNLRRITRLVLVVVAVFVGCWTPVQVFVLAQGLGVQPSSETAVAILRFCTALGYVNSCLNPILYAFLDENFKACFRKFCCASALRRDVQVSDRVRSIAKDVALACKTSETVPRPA
Sequence of human Neurotensin Receptor (NTS), NTSR1 (gene 4923) (P30989 whole entry, looked up): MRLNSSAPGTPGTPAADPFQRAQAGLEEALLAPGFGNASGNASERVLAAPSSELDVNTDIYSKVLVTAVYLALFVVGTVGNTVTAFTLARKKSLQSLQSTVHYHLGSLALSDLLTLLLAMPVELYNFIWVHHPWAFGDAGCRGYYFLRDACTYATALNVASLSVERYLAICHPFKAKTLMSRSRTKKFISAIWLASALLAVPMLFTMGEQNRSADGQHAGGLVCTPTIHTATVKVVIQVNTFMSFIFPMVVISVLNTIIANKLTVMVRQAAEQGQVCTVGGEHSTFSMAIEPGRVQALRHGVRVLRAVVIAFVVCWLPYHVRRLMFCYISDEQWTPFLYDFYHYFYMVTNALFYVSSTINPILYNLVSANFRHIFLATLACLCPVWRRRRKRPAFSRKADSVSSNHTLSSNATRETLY

On to `CC/C(=C(/CC)c1ccc(O)cc1)c1ccc(O)cc1`, for which the outcome in assay [1] was inactive. The concentration at half-maximal activity (AC50) is 15.3 µM (active) in [2]; 11.4 µM (active) in assay [3]; 12.5 µM (active) in assay [4]; 22.1 µM (active) in [5]; 5.64 µM (active) and 4.96 µM (active) and 10.7 µM (active) in [6]; 37.9 µM (active) in assay [7].
For `Oc1ccc2ccccc2c1`, in assay [5], the half-maximal activity concentration (AC50) was 9.86 µM (active).
As to `Clc1ccccc1C(c1ccccc1)(c1ccccc1)n1ccnc1`, the AC50 in assay [8] was 0.621 µM (active). Further, the compound was classed as inactive in assay [6].
Turning to `CCCC(=O)OCCC(C)C`, the half-maximal activity concentration (AC50) in assay [9] was 15 µM (active). The call in assay [7] was inactive.
Regarding `CCN(Cc1cccc(S(=O)(=O)O)c1)c1ccc(C(=C2C=CC(=[N+](CC)Cc3cccc(S(=O)(=O)O)c3)C=C2)c2ccccc2S(=O)(=O)[O-])cc1`, the half-maximal activity concentration (AC50) in assay [2] is 8.17 µM (active).
As for `Cc1cc2c(cc1C(F)(F)F)N(C(=O)Nc1ccc(Oc3cccnc3C)nc1)CC2`, the AC50 is 13.3 µM (active) in assay [4] and 0.00211 µM (active) in assay [5]. Besides, the result in [6] was inactive.
In the case of `CN(C[C@@H](CC[N+]12CCC(C3CCCCC3)(CC1)CC2)c1ccc(Cl)c(Cl)c1)C(=O)c1cc(C(F)(F)F)cc(C(F)(F)F)c1`, the half-maximal activity concentration (AC50) in assay [2] was 25 µM (active); in assay [5], 25 µM (active); in assay [6], 2.11 µM (active).
As to `C[C@]12CC[C@@H]3c4ccc(O)cc4CC[C@H]3[C@@H]1CCC2=O`, in [1], the outcome was inactive.
As for `CCCCCCCCCCCO`, the result in assay [10] was inactive.
On to `O=C(O)c1ccccc1-n1cc(C(=O)O)c(=O)c2cc(Nc3c(F)cc(F)cc3Cl)c(Cl)cc21`, for which the call in [7] was inactive.
For the compound `CCCCCCCCOc1ccc(C(=O)c2ccccc2)c(O)c1`, the half-maximal activity concentration (AC50) in assay [2] is 25 µM (active).
Regarding `CCCCOC(=O)c1ccc(O)cc1`, in [5], the AC50 is 25 µM (active).
As for `c1ccc2n[nH]nc2c1`, the call in [5] was inactive.
`CO[C@H]1/C=C/O[C@@]2(C)Oc3c(C)c(O)c4c(O)c(c(/C=N/N5CCN(C)CC5)c(O)c4c3C2=O)NC(=O)/C(C)=C\C=C\[C@H](C)[C@H](O)[C@@H](C)[C@@H](O)[C@@H](C)[C@H](OC(C)=O)[C@@H]1C`: in assay [10], the concentration at half-maximal activity (AC50) was 0.0867 µM (active). For the same compound, in assay [2], the outcome was inactive.
Regarding `O=c1ccc2ccccc2o1`, in assay [5], the call was inactive.
On the same count and under the same terms, in the case of `CC(C)(C)c1cc(/C=C2\SC(N)=NC2=O)cc(C(C)(C)C)c1O` it was “inactive”.
Consider `O=C(O)Cn1c(=O)n(Cc2ccc(Br)cc2F)c(=O)c2ccc(Cl)cc21`, for which, in assay [10], the compound was called inactive.

One may read the AC50 as the concentration giving half of the maximal activity seen.
